Compounds with a hit are over-represented: about 21% of the library has one in this group of screens.
DRD3 agonist = qHTS of D3 Dopamine Receptor Agonist: qHTS; hit rate 0.58% among 410,000; AID 652048, 2013; D(3) dopamine receptor (Homo sapiens), P35462; max activation, %; D3R DiscoveRx beta-arrestin cells, luminescence, 90 min; in the data active = max activation above about 30%; note: 0% is about no effect
Target sequence (P35462 whole entry, looked up): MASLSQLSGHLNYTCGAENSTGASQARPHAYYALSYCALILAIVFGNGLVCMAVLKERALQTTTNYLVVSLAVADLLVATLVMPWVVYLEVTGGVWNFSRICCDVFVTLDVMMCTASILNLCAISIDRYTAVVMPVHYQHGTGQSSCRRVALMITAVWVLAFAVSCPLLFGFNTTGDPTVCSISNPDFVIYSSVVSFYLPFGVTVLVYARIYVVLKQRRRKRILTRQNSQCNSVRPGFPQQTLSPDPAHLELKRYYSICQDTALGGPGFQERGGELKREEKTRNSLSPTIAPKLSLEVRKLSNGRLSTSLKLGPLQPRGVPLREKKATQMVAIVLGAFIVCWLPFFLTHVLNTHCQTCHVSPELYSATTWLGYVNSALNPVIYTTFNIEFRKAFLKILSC
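Agonist-mode cell screen: cells plated at 1500/well and incubated overnight at 37 °C, then exposed to library compounds for 90 min at 37 °C. Detection reagent was added for 30–60 min at room temperature, and luminescence was read.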
DT40 TDP1 CPT = qHTS for Inhibitors of human tyrosyl-DNA phosphodiesterase 1 (TDP1): qHTS in cells in presence of CPT; chicken DT40 Tdp1-/-;hTDP1 cells + 20 nM CPT, ATP luminescence, 48 h; Potency, µM (top dose mostly 46.2 µM), without a hit: top-dose activity change, negative = growth inhibition, most hits filed as inhibitors; hit rate 12% among 420,000; AID 686979, 2013; note: potency is the fitted concentration of half-maximal effect; % is set by controls: 0 for no effect and ±100 for the full control effect; nearly all actives have a fitted effect of over 55% in size
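Chicken DT40 Tdp1-/- cells complemented with human TDP1, 400 cells/well, exposed to compounds plus 20 nM camptothecin for at least 48 h at 37 C; viability read as ATP content by CellTiter-Glo luminescence.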
ClpP mod = qHTS Assay for Activators of ClpP | AID 651965, 2013 | Potency, µM (doses to about 57.5 µM), for the others: at the highest dose activity change, negative = active | purified B. subtilis ClpP, FRET peptide cleavage, 20 min | hit rate 1.9% among 340,000 | ATP-dependent Clp protease proteolytic subunit (Bacillus subtilis (strain 168)), P80244; active = well fitted falling curve with a large enough effect; inconclusive = small, poorly fitted or top-dose-only effect; inactive = no such curve, though single readings can be large or run the other way; note: potency is the fitted concentration of half-maximal effect; the source files actives as falling curves though it sought activators and does not explain the sign; nearly all actives have a fitted effect of over 65% in size
Target sequence (P80244 whole entry, looked up): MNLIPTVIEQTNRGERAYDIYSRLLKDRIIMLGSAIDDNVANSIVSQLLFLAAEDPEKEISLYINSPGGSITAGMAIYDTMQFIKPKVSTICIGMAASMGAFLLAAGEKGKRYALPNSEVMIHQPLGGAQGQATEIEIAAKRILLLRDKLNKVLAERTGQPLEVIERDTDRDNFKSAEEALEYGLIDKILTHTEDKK
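FRET quenching reversal measured ClpP activation: 10 microg/mL B. subtilis ClpP at pH 8 with the FRET-FV decapeptide, read at 430 nm after 320 nm excitation. The 20-min minus 0-min signal was scaled between DMSO/no-enzyme wells and ADEP (5.8 microM final).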
IL-1B inflam inh = qHTS for Inhibitors of Inflammasome Signaling: IL-1-beta AlphaLISA Primary Screen. THP-1 LPS/ATP IL-1B secretion, AlphaLISA, 16 h; active compounds read low. hit rate 4.7% among 360,000. activity change, % at 57.5 µM. AID 743279, 2014; in the data active = activity change below about -50%; inconclusive = mostly about -30% to -49%; note: % is set by controls: 0 for no effect and ±100 for the full control effect
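Secreted IL-1B measured by AlphaLISA bead assay after 16 h compound exposure of THP-1 cells; compounds (final up to 57.5 uM) added 1 h before LPS (250 ng/mL) and ATP (1.25 mM) stimulation; lower signal means less secretion.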
TDP1 cell noCPT = qHTS for Inhibitors of human tyrosyl-DNA phosphodiesterase 1 (TDP1): qHTS in cells in absence of CPT; DT40 Tdp1-/- hTDP1 cells, no CPT, ATP luminescence, 48 h; Potency, µM (top dose mostly 46.2 µM), for the others: top-dose activity change, negative = growth inhibition, hits mostly inhibitors; hit rate 15% among 420,000; AID 686978, 2013; note: potency is the fitted concentration of half-maximal effect; % is set by controls: 0 for no effect and ±100 for the full control effect; nearly all actives have a fitted effect of over 55% in size
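Chicken DT40 Tdp1-/- cells stably complemented with human TDP1 were seeded at 400 cells/well with DMSO in place of 20 nM camptothecin. After compound pinning, cells grew at least 48 hr at 37 °C; viability read by CellTiter-Glo luminescence.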
DRD3 antagonist = qHTS of D3 Dopamine Receptor Antagonist: qHTS | AID 652054, 2013 | D(3) dopamine receptor (Homo sapiens), P35462 | D3R cells, DiscoveRx beta-arrestin luminescence, antagonist mode; active compounds read low | max response, negative = inhibition, % | hit rate 2.5% among 360,000; in the data active = max response below about -50%; inconclusive = no clear call, values can overlap the other calls; note: % is set by controls: 0 for no effect and ±100 for the full control effect
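Cells plated overnight at 1500 cells/well, then exposed to library compounds with dopamine controls for 90 minutes at 37 degrees C. DiscoveRx reagent added for 30–60 minutes at room temperature; luminescence read, quantitative HTS format.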
An asterisk follows results filed as active; ? = inconclusive; . = no result shown. Unless noted, calls come from the whole dose curve; as a rule, active = well fitted inhibition curve with a large enough effect; inconclusive = small, poorly fitted or top-dose-only effect; inactive = flat fitted curve, though single readings scatter.

SMILES	DRD3 agonist	DT40 TDP1 CPT	ClpP mod	IL-1B inflam inh	TDP1 cell noCPT	DRD3 antagonist
CC(c1nc2ccccc2n1Cc1ccccc1)n1c(-c2cnccn2)nc2ccccc21 (stereo unspecified)	-4	15µM*	-27%	24	21µM*	-6
Cc1ccc(S(=O)(=O)n2nc(C)c(Br)c2C)c(C)c1C	-10	?	-1%	43	21µM*	?
COc1ccc(CCN2C(=O)COc3ccccc3C2C(=O)Nc2ccc3c(c2)OCCO3)cc1OC (stereo unspecified)	2	?	-1%	16	21µM*	18
COc1ccc(-c2nsc(SCC(=O)Nc3ccc4c(c3)OCO4)n2)cc1	3	?	2%	27	?	10
Cc1ccc(S(=O)(=O)NC(C)C(c2cccs2)N2CCN(C)CC2)cc1 (stereo unspecified)	-16	-14%	-2%	0	-12%	-26
CCCN1CCN(c2cc3c(cc2F)c(=O)c(S(=O)(=O)c2ccc(Cl)cc2)cn3C)CC1	-15	?	16µM*	.	23µM*	.
O=[N+]([O-])c1cc(Br)c2nsnc2c1N1CCOCC1	5	?	.	-3	-26%	0
CN(C(=O)Cn1c(Cl)nc2c1c(=O)n(C)c(=O)n2C)C1CCS(=O)(=O)C1 (stereo unspecified)	-13	-16%	-2%	4	-14%	-21
COC(=O)c1c(-c2ccc(N(C)C)cc2)sc2ccc(OC)cc12	134*	?	5%	39	13µM*	175
Cc1ccc(-c2cc(C(=O)N3CCN(c4ncccn4)CC3)c3cc(Br)ccc3n2)o1	4	4.1µM*	.	-6	8.2µM*	0
CC(C)Sc1ncc(Cl)c(C(=O)Nc2nnc(C(C)C)s2)n1	6	-21%	1%	.	-10%	.
CCOC(=O)CC(=O)CSc1nc2c(sc(=S)n2-c2ccc(OCC)cc2)c(=O)[nH]1	2	-11%	1%	-53*	?	4
CN(C)CCNC(=O)c1cc2c(=O)n(C)c3ccccc3c2n1C	2	-18%	4%	-20	-26%	-7
COc1cc2nc(NCCC(C)C)n3nc(-c4ccccc4)nc3c2cc1OC	-13	?	-12%	.	?	.
O=C(c1ccco1)N1CCN(C(=O)c2ccc(COc3ccc4c(c3)CCC4)o2)CC1	4	?	2%	4	?	52
COC(=O)C1=C(C)N(C)C(=O)NC1c1c(O)ccc2ccccc12 (stereo unspecified)	-1	-17%	?	9	?	14
COc1ccc(Cc2noc(-c3ccc([N+](=O)[O-])cc3)n2)cc1OC	-2	26µM*	0%	-2	?	34
Fc1cccc(-c2cc3nc4c(c(N5CCC6(CC5)OCCO6)n3n2)CCCC4)c1	-6	21µM*	28µM*	-70*	23µM*	11
CCc1ccc(NC(=O)c2cnn(-c3ccccc3)c2C)cc1	-3	-4%	0%	?	?	5
Cc1ccc(CNC(=O)Cc2ccc(-c3ccccc3)cc2)cc1	6	1µM*	-1%	74	0.58µM*	11
COC(=O)[C@H]1[C@@H]2C[C@@H]3c4[nH]c5ccccc5c4CCN3C[C@H]2CC[C@H]1O	.	5%	.	.	-24%	.
CCOC(=O)c1cc(C(=O)c2cc(Br)ccc2O)coc1=N	-6	-6%	.	0	-3%	-15
COc1cc(-c2cc(C(=O)Nc3ccc(S(=O)(=O)NCc4ccco4)cc3)c3ccccc3n2)cc(OC)c1OC	7	4.6µM*	-28%	-14	2.9µM*	37
[O-]/C(=C(\C(=S)Nc1ccc(SC(F)F)cc1)[n+]1ccccc1)c1cc(Cl)ccc1Cl	7	16µM*	.	-24	16µM*	11
CC(C)c1nc2c(s1)CCc1onc(-c3cccc([N+](=O)[O-])c3)c1-2	15	?	1%	26	23µM*	1
SMILES	DRD3 agonist	DT40 TDP1 CPT	ClpP mod	IL-1B inflam inh	TDP1 cell noCPT	DRD3 antagonist
CC(=NNc1nc2ccccc2s1)c1ncccn1	-7	-76%	1%	0	0.021µM*	-25
O=C(c1ccccc1Sc1cccc2ccccc12)N1CCOCC1	3	13µM*	0%	-1	21µM*	-21
Cc1ccc(OCc2cc(=O)n3c4c(sc3n2)CCCC4)c(C)c1	0	-9%	-3%	.	-1%	.
O=C(NCc1ccc(F)cc1)c1c2c(nc3ccccc13)CCC2	7	?	.	12	?	5
CC(O)[C@@H]1NC(=O)[C@H](CCCCN)NC(=O)[C@@H](Cc2c[nH]c3ccccc23)NC(=O)[C@H](Cc2ccccc2)NC(=O)[C@@H](NC(=O)[C@H](N)Cc2ccccc2)CSSC[C@@H](C(=O)N[C@H](CO)[C@@H](C)O)NC1=O (stereo partly specified)	1	-13%	.	.	-8%	.
COc1cccc(-c2ccc3c(N)c(C(=O)c4ccc(Br)cc4)sc3n2)c1	4	15µM*	-2%	.	15µM*	.
COc1ccc(-c2c3c(cc4ncn(Cc5ccccc5)c24)COC3=O)cc1	3	?	4%	18	23µM*	?
COc1ccc(-c2ccccc2)c2oc(-c3ccco3)cc(=O)c12	1	-17%	-7%	16	?	72
COc1cc2nc(CN3CCN(S(=O)(=O)c4cc(C)ccc4C)CC3)[nH]c(=O)c2cc1OC	-9	?	.	-12	?	23
CCOc1ccc(NC(=O)CN2CCN(c3ccc(F)cc3)CC2)cc1S(=O)(=O)N1CCCC1	1	?	-3%	?	?	-20
C[C@@H]1CN([C@H](C)CO)C(=O)c2c(c3ccccc3n2C)-c2ccccc2CO[C@H]1CN(C)Cc1cccc(C(=O)O)c1	-2	-20%	-4%	-13	-16%	8
C=CCNC(=O)N1CCCC(N2CCN(c3ccccc3OC)CC2)C1 (stereo unspecified)	-10	18%	16µM*	11	2%	-15
O=C(Nc1cc(F)ccc1F)c1ccc2c(c1)nnn2C1CCCC1	-3	-19%	-8%	.	?	.
CCc1ccc(N=Nc2ccc(O)c3[nH]cnc23)cc1	-27	?	-2%	-3	23µM*	1
O=C(Nc1nnc(-c2ccco2)o1)c1ccc2ccccc2c1	-2	?	0%	-2	21µM*	-4
[N-]=[N+]=N[C@@H](CCN1CC[C@H](NC(=O)OCc2ccccc2)CCC1=O)c1ccccc1	-7	?	0%	17	?	0
CCC(C(=O)OCC(=O)C1(O)CCC2C3CCC4=CC(=O)CCC4(C)C3C(O)CC21C)C(C)C (stereo unspecified)	14	9.2µM*	-1%	-27	16µM*	16
COc1cccc(C#Cc2c(CO)[nH]c3ccccc23)c1	-15	18µM*	-1%	19	?	?
O=C(CCN1CCc2ccccc2CC1)c1ccc2c(c1)OCCO2	-12	4.6µM*	6%	-58*	4.1µM*	-94*

Source: PubChem (National Center for Advancing Translational Sciences (NCATS))
